# Assay results published in ChEMBL document CHEMBL3988442, “University of Dundee, Small-Polar-MMV Screening Library” (2021).
# In all, about 48,000 compounds went through this assay and about 13,000 (27%) showed an effect of 50% or more. Some of the results follow.
# Tested on: Wolbachia pipientis
# Test: Anti-Wolbachia Cell-Based Screen
# Assay type: functional
# Set-up: scale not given: in the data most compounds retested in dose-response had high values
# Conditions: 5 µM
row,SMILES,Percent Effect
1,O=C(Nc1ccccc1F)N(CCO)Cc1ccsc1,-6.968%
2,Cc1ccccc1CCC1CCCN(Cc2nnc(-c3ccco3)o2)C1 (stereo unspecified),85.71%
3,O=C(CCCc1ncc(-c2ccccc2)o1)N1CCN(CCO)CC1,-1.483%
4,Cc1csc(C2(NCc3ccc(OCC(F)F)cc3)CCCC2)n1,-12.46%
5,O=C(CC1CCCO1)NS(=O)(=O)Cc1cc(-c2ccccc2)no1 (stereo unspecified),94.25%
6,O=c1c2sccc2ncn1CC(O)CN1CCOCC1 (stereo unspecified),7.822%
7,CC(CCc1ccccc1)NC(=O)Nc1cnn(CC(N)=O)c1 (stereo unspecified),-0.3012%
8,O=C(NCCNc1ccc(C(F)(F)F)cn1)c1cncc(Br)c1,0.7864%
9,CC(=O)NC1Cc2ccc(S(=O)(=O)NCCNc3ccccn3)cc2C1 (stereo unspecified),74.28%
10,CN(C)C(CNS(=O)(=O)c1cc(F)ccc1F)c1cccn1C (stereo unspecified),10.84%
11,Cc1cc(C)c(C(=O)N2CCn3nc(C(=O)NCCN(C)C)cc3C2)[nH]1,-6.569%
12,Cc1cc(C(=O)NCc2cc(C)oc2C)no1,107.3%
13,CC1(NC(=O)CC2CCc3ccccc32)CCOCC1 (stereo unspecified),-18.69%
14,c1cnc2[nH]c(C3CCCC3)c(CN3CCOCC3)c2c1,96.59%
15,Cc1c[nH]nc1C1CCN(S(=O)(=O)N(C)C)CC1,-12.28%
16,c1cncc(-c2noc(CNc3ncnc4c3CCNCC4)n2)c1,1.079%
17,O=C(O)[C@]12CCCN(Cc3nccs3)[C@@H]1CCN(c1cnccn1)C2,6.87%
18,CCn1ccnc1CNCC(c1ccc(C)s1)N1CCOCC1 (stereo unspecified),53.4%
19,CN1CCC(c2nnc3ccc(C(=O)N4CCCCC4)cn23)C1.O=C(O)C(F)(F)F (stereo unspecified),-6.443%
20,Cc1ccc(C(=O)N2CCN(S(C)(=O)=O)CC2)cc1N1CCNC1=O,0.6513%
21,Cc1nc(C2(NCc3c(C)nn(C)c3N3CCOCC3)CCC2)no1,-14.17%
22,CN1CCN(C[C@@H]2CN(Cc3c(Cl)cncc3Cl)C[C@@H]2CO)CC1,-1.243%
23,O=C(NCCc1cscn1)c1coc(CN2CCOCC2)c1,-2.273%
24,O=C(NCCCn1ccnc1)C1COCC(=O)N1Cc1ccccc1 (stereo unspecified),-1.911%

row,SMILES,Percent Effect
1,N#CCCN(CC1CCOC1)Cn1ccc(-c2ccccc2)n1 (stereo unspecified),-2.845%
2,O=S1(=O)COCCN1Cc1ccc(Cl)c(Cl)c1,174.3%
3,CCc1nnc(CN(C)c2nccc(N3CCCC(O)C3)n2)o1 (stereo unspecified),80.06%
4,COc1cccc(CN2CCC(CO)(Cc3ccc(Cl)cc3)CC2)c1O,-4.953%
5,C=C(C)COc1cccc(CNCCc2c[nH]cn2)c1,-1.571%
6,Cc1ccc(C(O)CNC(=O)c2cccnc2O)cc1 (stereo unspecified),-65.97%
7,Cc1n[nH]c(C)c1C1COCCN1C(=O)Cc1cccc(F)c1 (stereo unspecified),-5.544%
8,COCCCNC(=O)Cc1cc(-c2ccc(Cl)cc2)on1,18.42%
9,CCc1nnc2n1CCN(C(=O)c1cnc3ccccc3n1)C2,-19.02%
10,Cn1ccnc1CN1CCCN(C(=O)c2ccc(O)nc2)CC1,99.8%
11,CC(C)c1nc(S(=O)(=O)N(C)c2ccc(F)cc2)c[nH]1,-3.559%
12,Clc1cccc(N2CCC(NCc3cc[nH]n3)C2)c1 (stereo unspecified),-6.457%
13,Cc1cccc(SC2CCN(C(=O)CCNS(C)(=O)=O)CC2)c1,90.55%
14,CCCS(=O)(=O)Nc1ccc2c(c1)OCC(C)(C)C(=O)N2C,-9.167%
15,COc1nn(C)cc1C(=O)NCC(=O)NCc1ccccn1,5.267%
16,Cc1cnc2c(C(=O)N(C)Cc3cc(C4CC4)[nH]n3)cnn2c1,88.43%
17,CC(CC#N)N(C)Cc1ccc(F)cc1F (stereo unspecified),-4.017%
18,CS(=O)(=O)CCN1CCC(=Cc2ccccc2)CC1,3.303%
19,CC(NC(=O)c1cccs1)C(=O)NS(=O)(=O)Cc1ccc(C#N)cc1 (stereo unspecified),0.007489%
20,CCCNC(=O)CN1CCN(Cc2csc(C(C)(C)C)n2)CC1,-11.65%
21,Cc1nc(CN2CCC3(CCCN(Cc4ccoc4)C3)C2=O)cs1.O=C(O)C(F)(F)F.O=C(O)C(F)(F)F (stereo unspecified),117.4%
22,CCCn1cc(C(=O)NC2CCN(CC(=O)NC3CC3)CC2)c(C)n1,-20.41%
23,CCn1cc(CN2CCC(NS(C)(=O)=O)CC2)cc1C#N,-7.298%
24,CCn1ccc(CN(C)C(=O)CSc2nnc(N)s2)n1,5.02%

row,SMILES,Percent Effect
1,CNC(=O)c1nc2c(s1)CCN(C(=O)c1ccccc1)CC2,-10.92%
2,CC(NC(=O)NCc1cccc(CN2CCCC2)c1)c1nccs1 (stereo unspecified),-2.261%
3,Cc1ccc(-c2nc(CN3CCCC(Cn4cncn4)C3)co2)cc1 (stereo unspecified),142.7%
4,CC(C(=O)N1CCOCC1)N1CCN(Cc2nccn2C)CC1 (stereo unspecified),114%
5,COCc1nn(C)c2c1CN(C(=O)c1ccno1)CC2,7.505%
6,Cc1c(NCc2ccccc2C#N)cccc1-n1cnnn1,4.013%
7,COCCCn1ccc(NC(=O)NCCCNc2ccccc2)n1,-2.159%
8,CCc1ccccc1NC(=O)N1CCn2cnc(COC)c2C1,1.009%
9,Cn1ccnc1C(O)c1ccccc1N1CCN(Cc2ccsc2)CC1 (stereo unspecified),129.7%
10,COc1cc(-c2cc(NC3CCCC3)nc3[nH]ccc23)nc(N)n1,-4.005%
11,Cn1cc(-c2ccnc(NCC3CC3)n2)cn1,-5.433%
12,CC(C)c1nccn1-c1cncc(C2CCCN(C3CCCC3)C2)n1 (stereo unspecified),108%
13,COc1ccccc1-c1noc(CN2CCCC2Cn2cccn2)n1 (stereo unspecified),-4.509%
14,CN(CCCO)c1nc(-c2ccc(C(N)=O)cc2)nc2c1CCNC2,101.5%
15,O=C(CN1CCSCC1c1ccccc1)N1CCCC1 (stereo unspecified),-1.528%
16,COCC(=O)NCCC(=O)N1CCN(S(=O)(=O)c2cccc(Br)c2)CC1,2.832%
17,O=C(c1cccnc1O)N(Cc1cccs1)CC1CCCO1 (stereo unspecified),-28.97%
18,CCc1nnc(C(C)N2CCN(CCC(C)(C)C)CC2)o1 (stereo unspecified),109.6%
19,N#Cc1cc(NS(=O)(=O)CC2CCCCO2)ccc1F (stereo unspecified),-2.711%
20,c1ccc(NCc2cn3c(n2)CN(Cc2nccs2)CC3)nc1,0.03801%
21,CC(C)C1SCC(=O)Nc2c1cnn2-c1ccc(F)cc1 (stereo unspecified),81.09%
22,CC(C)n1cc(CN2CCCN(C(=O)C(C)n3cncn3)CC2)cn1 (stereo unspecified),115.2%
23,O=C1CC(c2ccc(C(=O)O)cc2)c2ncn(-c3ccccc3F)c2N1 (stereo unspecified),10.34%
24,O=C(O)C(F)(F)F.O=C(O)C(F)(F)F.O=C(O)C(F)(F)F.c1cncc(C[C@H]2[C@H](N3CCOCC3)CCN2Cc2cccs2)c1,-5.101%

row,SMILES,Percent Effect
1,Cc1cc(CN2C[C@@H](N3CCN(C)CC3)[C@H]3OCCC[C@H]32)oc1C.O=C(O)C(F)(F)F.O=C(O)C(F)(F)F.O=C(O)C(F)(F)F,8.988%
2,CC1CN(C)c2ccccc2CN1C(=O)c1cc[nH]c(=O)c1 (stereo unspecified),-17.5%
3,CCn1ccnc1CN1CCCN(C(=O)c2cccc(C#N)c2)CC1,-3.279%
4,COc1cc(CN2CCC(NC(=O)c3cccn3C)C2)cc(OC)c1 (stereo unspecified),-4.957%
5,O=C(COC1CCCC1)N1CCC(C(O)c2ccc(F)cc2)CC1 (stereo unspecified),6.854%
6,CN(Cc1nc2ccsc2c(=O)[nH]1)CC1CCCCC1,-1.437%
7,O=C(NC1CCCCC1)C1CCCN(C(=O)Nc2ccccn2)C1 (stereo unspecified),6.063%
8,O=C(Cc1ccsc1)N1CCN(CC2CC2)c2ncccc2C1.O=C(O)C(F)(F)F,-24.66%
9,CC(C)c1noc(CN2CCN(C(=O)c3cccnc3O)CC2)n1,109.3%
10,Cn1ncc2c1C(COCC1CC1)CN(c1ncc(F)cn1)C2 (stereo unspecified),102.8%
11,CN(CCCc1n[nH]c(N)c1C#N)C(=O)NC1CC1,0.449%
12,O=S1(=O)NCC2(CCN(c3ncc(F)cn3)CC2)COc2ccccc21,-10.54%
13,CN1Cc2ccccc2CC1C(=O)N1CCN(CCS(C)(=O)=O)CC1 (stereo unspecified),0.38%
14,COc1cccc(CNCCc2cccc(C(N)=O)c2)c1,-2.153%
15,CN(C(=O)Cc1ccc(NC(=O)NC2CC2)cc1)c1ccccc1,5.932%
16,Cc1cc(CNC(=O)NCc2ccccc2N2CCOCC2)no1,-16.89%
17,CC(C)C1CN(S(C)(=O)=O)CCCN1Cc1ccc(F)cc1 (stereo unspecified),3.687%
18,Cc1ccc(CN(C)CC(=O)NC2(C)CCS(=O)(=O)C2)cc1 (stereo unspecified),2.715%
19,Cc1c[nH]c(CN2CCCn3nc(CNS(C)(=O)=O)cc3C2)n1,-1.605%
20,CC(C)Oc1ccccc1CNC(=O)N(C)CC(F)F,-6.331%
21,CCN1CCN(C(=O)c2ccc(OC)nn2)c2ccccc21,6.209%
22,CS(=O)(=O)N1CCCC(C(=O)Nc2cnn(Cc3ccc(F)cc3)c2)C1 (stereo unspecified),99.84%
23,Cc1n[nH]c(C)c1NC(=O)C1CCCN(C(=O)NCC(C)C)C1 (stereo unspecified),113.5%
24,Cl.Cl.O[C@@H]1C[C@@](CNCc2cccc(Cl)c2)(COc2cccnc2)C[C@@H]1O,-8.733%

row,SMILES,Percent Effect
1,Cn1cc(CN2CCO[C@H]3CN(Cc4ccco4)C[C@H]32)cn1,-13.96%
2,O=C(CCN1CCOC(Cn2cccn2)C1)NC1CCCC1 (stereo unspecified),3.251%
3,CS(=O)(=O)NCc1n[nH]c2c1CCN(C(=O)c1ccsc1)C2,-6.349%
4,O=C(O)[C@]12CCCN(Cc3ccccn3)[C@@H]1CCN(c1cnccn1)C2,-12.33%
5,CS(=O)(=O)NCCCN1CCCC1Cc1ccccc1 (stereo unspecified),-4.416%
6,CCn1cc(NC(=O)NCC(O)COc2cccc(F)c2)cn1 (stereo unspecified),-10.6%
7,CNc1nc(C)c(C(=O)N2CCC(C(O)Cc3ccccc3)CC2)s1 (stereo unspecified),102.6%
8,CCC(O)CN1CCN(C(=O)c2ccc(Cn3cccc3)cc2)CC1 (stereo unspecified),90.26%
9,Cc1cc2ccncc2n1CC1(O)CCN(C(=O)c2ccncc2)CC1,105.6%
10,Cc1nn(CCO)c(C)c1CNC1CCc2c(Cl)cccc21 (stereo unspecified),9.566%
11,Cc1ccccc1CSc1ncc(Br)c(C(=O)O)n1,130.2%
12,Cc1cc(C(C)NCCN2CCC(N(C)C)CC2)c(C)s1 (stereo unspecified),-5.987%
13,CSCCCN1CCCC1c1noc(C)n1 (stereo unspecified),-3.652%
14,O=C(CCn1cccn1)N1CCC(c2nnc(-c3ccccn3)o2)CC1,80.52%
15,CCOc1cccc(NC(=O)c2cscn2)n1,-16.65%
16,O=c1[nH]c2cc(S(=O)(=O)N3CCC(c4ccsc4)CC3)ccc2o1,12.73%
17,O=C(c1ccc(-c2ccccc2)[nH]c1=O)N1CCCn2ncnc21,1.123%
18,COc1ccc(C(C(=O)O)N2CCC(O)(c3cccnc3)CC2)cc1F (stereo unspecified),-17.65%
19,CCN(CC1CCOC1)S(=O)(=O)Cc1cc(Cl)ccc1OC (stereo unspecified),-20.98%
20,CCS(=O)(=O)N1CCC2(CC1)CN(C(=O)N(C)C)Cc1ccccc12,-41.7%
